TLR9-MyD88 inh – inhibitors of TLR9-MyD88 association in cells, primary screen, cell-based, CHO, BLA complementation, fluorescence. 340,000 compounds, 0.21% hits. Toll-like receptor 9 (Homo sapiens) + Myeloid differentiation primary response protein …. CCF4 FRET ratio. inhibition, % at 4.98 µM;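 active = inhibition above the mean over all tested compounds plus 3 SD, cut at about 21% in these data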
TLR4 MyD88 comp – inhibitors of TLR4-MyD88 association in cells, primary screen, cell-based, HeLa CL3-4, BLA complementation, FRET ratio. HeLa CL3-4 TLR4/MyD88 BLA complementation. inhibition, % at 8.4 µM. 200,000 compounds, 0.18% hits; in the data active = inhibition above about 25%
Myeloid diff MLP – induction of myeloid progenitor differentiation, primary screen, cell-based, flow cytometry, MLPCN library | ER-HoxA9 myeloid progenitors, lysozyme-GFP differentiation | calls only at 10 µM | 360,000 compounds, 1% hits | AID 624256, 2012;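 active = normalized GFP-positive differentiation at or above the plate's own cutoff, the solvent-only control mean plus 3 SD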;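 note: cells exposed to compound for four days before flow analysis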
ABCB6 inh MLPCN – ABCB6 transporter inhibitors, primary screen, K562-ABCB6 cells, flow cytometry, MLPCN library; K562-ABCB6 porphyrin accumulation, 1 h; active compounds read low; fluorescence ratio to DMSO, % at 10 µM; 360,000 compounds, 0.19% hits;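 active = fluorescence ratio to DMSO below 75%, the collection mean minus 3 SD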;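 note: signal is porphyrin accumulated inside mitochondria; lower ratio means ABCB6 inhibition with less porphyrin fluorescence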
Target sequence (Q9NP58 whole entry, looked up): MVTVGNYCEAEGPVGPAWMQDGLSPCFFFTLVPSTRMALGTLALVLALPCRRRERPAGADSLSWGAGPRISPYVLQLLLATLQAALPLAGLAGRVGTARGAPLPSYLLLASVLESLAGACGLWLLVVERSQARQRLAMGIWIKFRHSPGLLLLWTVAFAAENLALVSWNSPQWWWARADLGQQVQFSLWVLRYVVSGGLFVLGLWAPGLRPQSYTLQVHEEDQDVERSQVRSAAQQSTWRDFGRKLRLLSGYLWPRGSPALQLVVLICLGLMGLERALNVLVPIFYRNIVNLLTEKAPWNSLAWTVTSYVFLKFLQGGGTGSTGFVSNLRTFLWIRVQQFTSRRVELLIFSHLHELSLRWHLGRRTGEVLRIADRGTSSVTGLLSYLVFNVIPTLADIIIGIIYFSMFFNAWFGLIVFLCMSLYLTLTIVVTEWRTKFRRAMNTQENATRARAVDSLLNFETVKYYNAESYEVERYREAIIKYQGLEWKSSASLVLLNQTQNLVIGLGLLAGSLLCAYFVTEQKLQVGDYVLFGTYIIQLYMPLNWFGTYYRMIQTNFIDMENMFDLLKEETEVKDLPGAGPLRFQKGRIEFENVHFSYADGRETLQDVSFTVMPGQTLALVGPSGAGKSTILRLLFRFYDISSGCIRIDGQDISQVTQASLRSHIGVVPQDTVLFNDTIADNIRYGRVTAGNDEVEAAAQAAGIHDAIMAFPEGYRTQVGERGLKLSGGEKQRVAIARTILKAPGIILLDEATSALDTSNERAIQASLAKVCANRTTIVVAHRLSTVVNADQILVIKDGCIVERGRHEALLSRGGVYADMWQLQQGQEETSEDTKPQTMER
NOD2 RIPK2 PPI – NOD2-RIPK2 binding disruptors in cells, primary screen, fluorescence, CHO cells, BLA complementation. 360,000 compounds, 0.38% hits. CCF4 ratio. AID 624267, 2012. Receptor-interacting serine/threonine-protein kinase 2 (Homo sapiens), O43353. inhibition, % at 4.98 µM; in the data active = inhibition above about 21%
Myeloid diff CP1 – inducers of myeloid progenitor differentiation, confirmation, cell-based, GFP/Mac1 flow cytometry, cherry pick 01; AID 651706, 2012; 2,300 compounds, 2% hits; calls only; ER-HoxA9 myeloid progenitors, GFP/Mac1 double-positive flow; shares compounds with Myeloid diff MLP;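 active = share of green or green-and-red cells above 9 and 9% in run 1 or 4 and 3% in run 2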
GFP autofluor – compound fluorescence in myeloid differentiation counter-screen; shares compounds with Myeloid diff MLP; ER-HoxA9 myeloid progenitors, no estrogen, GFP autofluorescence flow cytometry; vehicle wells 0%, positive control 100%; fluorescence response, % (no concentration beside the values); 2,300 compounds, 7.4% hits;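 active = over 5% cells positive for green fluorescent reporter, or over 2% positive for both it and APC stain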
Of the large screens only hits and unclear results are named; the others gave an inactive call (follow-up assays come after a bar, where shown). Sampled rows, rich in hits. Any-hit rate of the full collection: about 1.7%.

O=c1[nH]c(=O)n(CCCc2ccccc2)cc1-c1ccccc1	none (no result: TLR4 MyD88 comp)
Cc1cc(Br)c(NC(=O)Cn2c([N+](=O)[O-])cnc2C)cc1C	none (no result: TLR4 MyD88 comp)
CCOC(=O)C1=C(COC(=O)CSc2ccc(C)cc2)NC(=O)NC1C (centres undefined)	none (no result: TLR4 MyD88 comp)
Fc1ccccc1N1CCN(C2CCCN(Cc3ccccc3C(F)(F)F)C2)CC1 (centres undefined)	Myeloid diff MLP active (no result: TLR4 MyD88 comp) | Myeloid diff CP1 inactive | GFP autofluor inactive
COc1ccc(CN=CC2=C(O)CNC2=O)cc1OC	none | Myeloid diff CP1 inactive | GFP autofluor inactive
COc1ccccc1C1CCN(Cc2ccc(Cl)c(Cl)c2)CC1	none (no result: TLR4 MyD88 comp)
CC(C)CCNC(=O)NC(=O)COc1ncnc2sccc12	none
O=C(O)C(Nc1nc(C(F)(F)F)nc2ccccc12)c1ccccc1 (centres undefined)	none (no result: TLR4 MyD88 comp)
Cc1ccc(N2CC(C(=O)NCC3CCCO3)CC2=O)cc1Cl (centres undefined)	none
CC(=O)c1c(O)cc(=O)n(-c2ccccc2)c1-c1ccc(C)cc1	none | Myeloid diff CP1 inactive | GFP autofluor inactive
CC(=O)OCCCCON1C(=O)c2ccccc2C1=O	none (no result: Myeloid diff MLP) | Myeloid diff CP1 inactive | GFP autofluor inactive
COC(=O)c1cc(NS(=O)(=O)c2ccc3c(c2)CCC(=O)N3)cc(C(=O)OC)c1	Myeloid diff MLP active | Myeloid diff CP1 inactive | GFP autofluor inactive
Cc1ccc(OCC(=O)OCC(=O)NC2CC2)cc1C	none (no result: TLR4 MyD88 comp)
O=C(Nc1ccc(N2CCCC2)c(Cl)c1)c1cccnc1	none
O=C1NC(=S)N(C(=O)c2ccc(F)cc2)/C1=C/c1ccccc1	Myeloid diff MLP active | Myeloid diff CP1 inactive | GFP autofluor inactive
COc1ccc([C@H]2C[C@H](n3cc(-c4ccc(F)cc4)nn3)[C@@H](O)CN2CC2CCCCC2)cc1	Myeloid diff MLP active (no result: TLR4 MyD88 comp) | Myeloid diff CP1 inactive | GFP autofluor inactive
CC(Sc1nc2ccccc2c(=O)n1C)C(=O)Nc1ccc2c(c1)OCCO2 (centres undefined)	none (no result: TLR4 MyD88 comp) | Myeloid diff CP1 inactive | GFP autofluor inactive
COc1ccc(-c2c(NC(=O)CC(C)C)n(C)c3ccccc3c2=O)cc1OC	none (no result: TLR4 MyD88 comp)
Oc1ccccc1N=Cc1c(O)ccc2oc3c(c12)CCCC3	none (no result: TLR4 MyD88 comp) | Myeloid diff CP1 inactive | GFP autofluor inactive
C/C(=N\NC(=O)c1ccc2c(c1)OCO2)c1ccc(NC(=O)CCCC(=O)O)cc1	none (no result: TLR4 MyD88 comp) | Myeloid diff CP1 inactive | GFP autofluor inactive
c1ccc2c(c1)NCCS2	Myeloid diff MLP active | Myeloid diff CP1 inactive | GFP autofluor inactive
CCOc1cccc(N2C(=O)CC(N(CCc3ccc(OC)c(OC)c3)C(=O)CC)C2=O)c1 (centres undefined)	none
CCOC(=O)C1(Nc2nccs2)Sc2ccccc2NC1=O (centres undefined)	Myeloid diff MLP active | Myeloid diff CP1 inactive | GFP autofluor inactive
COc1ccc(OCCN2CCC(C(=O)NC(c3ccc(F)cc3)c3ccc4ccccc4n3)CC2)cc1 (centres undefined)	none (no result: TLR9-MyD88 inh, TLR4 MyD88 comp)
C=CCn1c(Cc2ccc(OC)cc2)nnc1SCC(N)=O	none
CCOc1cc(S(=O)(=O)n2nc(C)cc2C)ccc1Br	none
O=C1c2ccccc2C(=O)N1CCCON1C(=O)c2ccccc2C1=O	none
CCC(CC)C(=O)N1CCN(Cc2ccc3c(c2)OCO3)CC1	none | Myeloid diff CP1 inactive | GFP autofluor inactive
CCCCCC(=O)N1C[C@@H](O)[C@H](n2cc(-c3ccc(F)cc3)nn2)C[C@@H]1c1ccc(OC)cc1	none (no result: TLR4 MyD88 comp) | Myeloid diff CP1 inactive | GFP autofluor inactive
Cc1ccc(C(=O)COC(=O)CNC(=O)Cc2ccccc2)cc1	none (no result: TLR4 MyD88 comp)
CCOc1ccc(CCN2C(=S)N([C@@H](CC(C)C)CN3CCCC3CN3C(=S)NC[C@@H]3Cc3ccc(O)cc3)C[C@@H]2CC(C)C)cc1 (some centres undefined)	none (no result: TLR4 MyD88 comp)
O=C(O)c1ccccc1N/N=C/c1c(Sc2nnnn2-c2ccccc2)nc2ccccn2c1=O	Myeloid diff MLP active (no result: TLR4 MyD88 comp) | Myeloid diff CP1 active | GFP autofluor inactive
O=C(NCc1ccc2c(c1)OCO2)C(=O)Nc1cc2c3c(c1)CC(=O)N3CCC2	none (no result: TLR4 MyD88 comp)
Cc1ccc(C)c(C(=O)NCCN(C)C)c1	none
CCN(CC)c1ccc2cc(C(C)=O)c(=O)oc2c1	none
O=c1cc(-c2ccccc2)ss1	none (no result: TLR4 MyD88 comp)
O=C(O)CCCCCN1C(=O)/C(=C/c2ccncc2)SC1=S	none
CCn1c2ccccc2c2cc(N=C3SC(CC(=O)Nc4ccccc4OC)C(=O)N3CCOC)ccc21 (centres undefined)	none
C=CCNc1nc2ccccc2nc1NS(=O)(=O)c1ccc(Cl)cc1	none (no result: TLR4 MyD88 comp)
O=C(Nc1ccc(S(=O)(=O)N2CCCCC2)cc1)C1CCCN(C(=O)c2ccc(Cl)cc2)C1 (centres undefined)	none | Myeloid diff CP1 inactive | GFP autofluor inactive
Cc1ccc(C)n1NC(=O)c1cccs1	none | Myeloid diff CP1 inactive | GFP autofluor inactive
Cc1c(C(=O)Nc2cccnc2Cl)oc2ccccc12	none (no result: TLR4 MyD88 comp)
COc1cccc(N2C(=O)CC(N3CCN(c4ccc([N+](=O)[O-])cc4)CC3)C2=O)c1 (centres undefined)	none (no result: TLR4 MyD88 comp)
COCCCNC(=O)COc1ccc2oc3c(c2c1)CCCC3	none (no result: TLR4 MyD88 comp)
CCCNC(=O)C1(C)CCN(C(=O)c2ccc(OC)cc2OC)C1 (centres undefined)	none (no result: TLR9-MyD88 inh, TLR4 MyD88 comp)
CCOC(=O)c1ccc(N2C(=O)CC(N(C)CCc3ccc(OC)c(OC)c3)C2=O)cc1 (centres undefined)	none | Myeloid diff CP1 inactive | GFP autofluor inactive
CCCCNc1c(-c2cc3ccccc3o2)nc2nc(C)cc(C)n12	Myeloid diff MLP active (no result: TLR9-MyD88 inh, TLR4 MyD88 comp) | Myeloid diff CP1 inactive | GFP autofluor inactive
CC(C)(C)c1cc(Cl)c(O)c(NC(=S)NC(=O)c2cccnc2)c1	Myeloid diff MLP active | Myeloid diff CP1 inactive | GFP autofluor inactive
COc1ccc(OC)c(S(=O)(=O)NC(=O)C2(C)CCN2C(=O)Cc2ccccc2)c1 (centres undefined)	none (no result: TLR9-MyD88 inh, TLR4 MyD88 comp)
CC1Cc2ccccc2N1C(=O)Cn1nnc(-c2ccccc2NC(=O)C2CCC2)n1 (centres undefined)	none | Myeloid diff CP1 inactive | GFP autofluor inactive
CC[n+]1c(C)cc(C)n1-c1ccccc1	none | Myeloid diff CP1 inactive | GFP autofluor inactive
COC1=C/C(=C/c2c(N)n3nc(-c4ccc(C)cc4)sc3nc2=O)C=CC1=O	none (no result: Myeloid diff MLP)
COc1ccc(NS(=O)(=O)c2cc(NC(=O)C3CC3)ccc2N2CCOCC2)cc1	none
COc1ccc(-n2cnc3cc(NC(=O)c4ccco4)ccc32)cc1	Myeloid diff MLP inconclusive
COc1ccc(C(=O)NCCCOc2cccnc2)cc1OC1CCN(C(C)=O)CC1	none (no result: TLR4 MyD88 comp)

Compound activity as filed in PubChem.
